40 compounds from PubChem BioAssay (NCATS) can be followed below.

Records with an inconclusive call do not appear. The source made the active and inactive calls. Calls come from the whole dose curve; as a rule, active = well fitted cell-killing curve with a large enough effect; inconclusive = small, poorly fitted or top-dose-only effect; inactive = flat fitted curve, though single readings scatter.
Potency is the fitted concentration of half-maximal effect.

The experiment can be described thus: qHTS of pediatric cancer cell lines to identify multiple opportunities for drug repurposing: Confirmatory screen for A673 cells (AID 1347110).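 Note: cells exposed to compound for 48 h before the viability read; nearly all actives have a fitted effect of over 65% in size.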 The following applies: A673 Ewing sarcoma cell viability; series mostly up to 45.9 µM. The text has this: Drug repurposing or repositioning has been offered as a strategy for drug development in oncology programs. This approach has special potential for childhood cancers and other rare or orphan diseases, where the expected return on new drug development has been a disincentive to pharmaceuticals.
In this project we exploit the poly-pharmacology of drugs to discover new indications via phenotypic screening of a panel of 19 well-characterized cell lines derived from solid tumors seen in children and adolescents. The goal is to identify approved drugs with previously unrecognized anticancer properties that has the potential to reveal new mechanisms and biological processes involved in carcinogenesis or drug resistance. We employed a titration-based paradigm (quantitative high-throughput screening or qHTS), where all compounds were tested at multiple concentrations for their effect on cell viability. Concentration-response curves (CRCs) were derived directly from the primary screen, and both potency and efficacy values were used to identify compounds with robust bioactivity profiles. We screened the NIH Chemical Genomics Center (NCGC) Pharmaceutical Collection (NPC) and Mechanism Interrogation Plate (MIPE) small molecule collections of approved and investigational compounds against these cell lines; and measured metabolically active cells after 48 hours of compound treatment as a proxy for cell viability.
Assay Submitter: Nathalia J. Martinez, National Center for Advancing Translational Sciences, National Institutes of Health, Rockville, MD, USA; email: natalia.martinez@nih.gov.
[1] Shen, M et al. Quantitative high-throughput phenotypic screening of pediatric cancer cell lines identifies multiple opportunities for drug repurposing. Oncotarget 2017 Dec 19;9(4):4758-4772. PMID 29435139.
The cells were obtained from University of North Carolina (UNC), Pediatric Preclinical Testing Program (PPT), and Coriell Institute (CI).
qHTS cell viability assay:
Cells were assayed in growth media at a density of 500-1,000 cells/well. Five microliters of cells were dispensed into 1,536-well, white, solid-bottom, TC-treated plates (Greiner Bio One) using a multidrop dispenser and incubated at 37 degrees C, 5% CO2, under a humidified atmosphere for 5 hours. Twenty-three nanoliters of compounds and controls (neutral control DMSO or positive control bortezomib at final concentration of 2.3 uM) were subsequently transferred by Kalypsys pintool. For primary screens, the MIPE collection was tested at 11-point dilutions (final concentrations range from 0.78 nM to 46 µM) and the NPC collection at 8-point dilutions (final concentrations range from 0.59 nM to 46 µM). Compounds tested in follow-up screens were assayed at 11-point dilutions. Cells were incubated for 48 hours, followed by addition of 3 uL of CellTiter-Glo (Promega). After a 15min incubation at room temperature, samples were analyzed for luminescence intensity using a ViewLux High-throughput CCD imager equipped with clear filters.
On to `CC(C)(C)c1cc(NC(=O)Nc2ccc(-c3cn4c(n3)sc3cc(OCCN5CCOCC5)ccc34)cc2)no1`, for which the Potency was 0.585 µM (active).

As to `CCN1CCN(Cc2ccc(-c3cc4c(N[C@H](C)c5ccccc5)ncnc4[nH]3)cc2)CC1`, the Potency is 0.479 µM (active).

In the case of `CN1CCN(Cc2ccc(NC(=O)Nc3ccc(Oc4cc(NC(=O)C5CC5)ncn4)cc3)cc2C(F)(F)F)CC1`, the Potency is 0.131 µM (active).

On to `Cn1c2ccccc2c2c3c(c4c5ccccc5n(CCC#N)c4c21)CNC3=O`, for which the Potency was 4.65 µM (active).

Consider `Cc1ccc2nc(NC(=O)CSc3nc4c(c(=O)n3-c3ccccc3)SCC4)sc2c1`, for which the Potency is 1.04 µM (active).

Regarding `O=C(Nc1cn[nH]c1-c1nc2ccc(CN3CCOCC3)cc2[nH]1)NC1CC1`, the Potency result is “inactive”.

In the case of `CC(C)c1cnn2c(NCc3ccccc3)cc(N[C@@H](CO)[C@H](O)CO)nc12`, the Potency was 0.369 µM (active).

With `CNC(=O)c1c(F)cccc1Nc1nc(Nc2cc3c(cc2OC)CCN3C(=O)CN(C)C)nc2[nH]ccc12`, the Potency is 11.7 µM (active).

On to `CN[C@H]1CCc2cc(OC)c(OC)c(OC)c2-c2ccc(OC)c(=O)cc21`, for which the Potency is 0.104 µM (active).

As for `CC[C@@H]1C(=O)N(C)c2cnc(Nc3ccc(C(=O)NC4CCN(C)CC4)cc3OC)nc2N1C1CCCC1`, the Potency was 0.0369 µM (active).

With `COc1cc2c(Oc3ccc(NC(=O)C4(C(=O)Nc5ccc(F)cc5)CC4)cc3F)ccnc2cc1OCCCN1CCOCC1`, the Potency was 2.33 µM (active).

Regarding `O=C(Nc1ncc(-c2cc(C(F)F)nn2-c2c(Cl)cccc2Cl)s1)C1CC1`, the Potency was 0.293 µM (active).

With `CC(NCc1ccc2c(c1)nc(NC(=O)c1ccc(-c3cn[nH]c3)s1)n2CC(C)(C)O)C(C)(C)C` (stereo not given), the Potency is 0.827 µM (active).

As for `COc1cc(Nc2ncc(F)c(Nc3ccc4c(n3)N(COP(=O)(O)O)C(=O)C(C)(C)O4)n2)cc(OC)c1OC`, the Potency was 7.37 µM (active).

With `Cc1ccc(C(=O)Nc2cccc(C(F)(F)F)c2)cc1-c1ccc2nc(NCCN3CCOCC3)ncc2c1`, the Potency was 13.1 µM (active).

On to `NC(=O)Nc1cc(-c2cccc(F)c2)sc1C(=O)N[C@H]1CCCNC1`, for which the Potency was 1.85 µM (active).

For the compound `COc1cccc2nc(-c3cccs3)nc(NN3C(=O)C=C(C)C3=O)c12`, the Potency is 5.22 µM (active).

On to `Cc1nc2cnc3ccc(C#Cc4cccnc4)cc3c2n1-c1ccc(C(C)(C)C#N)cc1`, for which the Potency is 2.69 µM (active).

`Cc1cc(C(=O)N2CCN(c3cccc(Cl)c3)CC2)n(-c2ccccc2)n1`: the Potency is 2.33 µM (active).

Take `CC1(C)OC2=C(C(=O)c3ccccc3C2=O)[C@H](NCc2ccccc2)[C@H]1O`: the Potency was 2.93 µM (active).

On to `Cc1nc(Nc2n[nH]c3c2CN(C(=O)N[C@H](CN(C)C)c2ccccc2)C3(C)C)c2sccc2n1`, for which the Potency was 13.1 µM (active).

Take `COC(=O)Nc1nc2ccc(C(=O)c3ccc(F)cc3)cc2[nH]1`: the Potency is 1.31 µM (active).

On to `O=c1[nH]nc(Sc2ncc([N+](=O)[O-])s2)n1-c1ccc2c(c1)OCCO2`, for which the Potency was 9.27 µM (active).

As for `COc1ccc(F)c(F)c1C(=O)c1cnc(NC2CCN(S(C)(=O)=O)CC2)nc1N`, the Potency was 2.93 µM (active).

Regarding `O=C(NC1CCNCC1)c1[nH]ncc1NC(=O)c1c(Cl)cccc1Cl`, the Potency was 0.414 µM (active).

Turning to `CCS(=O)(=O)c1cccc(-c2cc(C(=O)NC3CCN(C)CC3)c(C)c3[nH]c4ncc(C)cc4c23)c1`, the Potency is 0.928 µM (active).

Regarding `COc1cc2c(Oc3ccc(-c4cnc(Nc5ccc(F)cc5)n(C)c4=O)cc3F)ccnc2cc1OCCCN1CCOCC1`, the Potency is 4.14 µM (active).

On to `COc1cccc2c(NCc3ccccc3)nc(-n3c(N)nc4ccccc43)nc12`, for which the Potency was 7.37 µM (active).

For `O=C(Cc1ccc(-c2ccc(OCCN3CCOCC3)cc2)cn1)NCc1ccccc1`, the Potency was 0.131 µM (active).

As to `COCCn1c2c([n+](Cc3cnccn3)c1C)C(=O)c1ccccc1C2=O`, the Potency is 0.0165 µM (active).

Consider `Cc1ccc(C(=O)Nc2ccc(CN3CCN(C)CC3)c(C(F)(F)F)c2)cc1C#Cc1cnc2cccnn12`, for which the Potency is 4.65 µM (active).

As for `COc1cc2c(NC3CCN(C(C)C)CC3)nc(C3CCCCC3)nc2cc1OCCCN1CCCC1`, the Potency is 18.5 µM (active).

Take `Cc1cn(-c2cc(NC(=O)c3ccc(C)c(Nc4nccc(-c5cccnc5)n4)c3)cc(C(F)(F)F)c2)cn1`: the Potency was 20.8 µM (active).

Regarding `Cc1nc(N)ncc1-c1nc(N2CCOCC2)c2sc(C(C)(C)O)cc2n1`, the Potency was 2.33 µM (active).

`COC(=O)Nc1ccc(-c2nc(N3CCOCC3)c3cnn(C4CCN(Cc5cccnc5)CC4)c3n2)cc1`: the Potency is 1.31 µM (active).

For the compound `Cc1[nH]c2ccccc2c1CCNCc1ccc(C=CC(=O)NO)cc1`, the Potency was 0.329 µM (active).

On to `O=C(C=Cc1cccnc1)NCCCCC1CCN(C(=O)c2ccccc2)CC1`, for which the Potency result is “inactive”.

As to `COC(=O)[C@]12CCC(C)(C)C[C@@H]1[C@@H]1C(=O)C=C3[C@@]4(C)C=C(C#N)C(=O)C(C)(C)[C@@H]4CC[C@@]3(C)[C@]1(C)CC2`, the Potency is 1.65 µM (active).

On to `CN1CC[C@@H](c2c(O)cc(O)c3c(=O)cc(-c4ccccc4Cl)oc23)[C@@H](O)C1`, for which the Potency was 0.522 µM (active).

In the case of `Cc1c(Cn2c(C)nc3c(C(=O)O)cc(N4CCOCC4)cc32)cccc1C(F)(F)F`, the Potency entry was “inactive”.
